Consider 25 compounds from PubChem BioAssay (Tox21).

“And” between values parts separate entries of the source, which are not always exact repeats. Identical values can stand only once. Unmarked numbers belong to inactive results. Inconclusive results are not listed. The source made the active and inactive calls. Calls follow the shape of the dose curve; as a rule, active = well fitted curve in the direction sought with a large enough effect in the repeat runs; inconclusive = weak or mixed curves; inactive = no such curve, though single readings can be large; an effect the other way counts as inactive or inconclusive.

Experiment [1] is described as follows: Caspase-3/7 induction in HepG2 cells by small molecules, qHTS assay (AID 1346978). Also: nearly all actives have a fitted effect of over 15% in size. Also: potency is read from the fitted curve at half-maximal effect. The procedure, abridged:
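Caspase-3/7 induction was measured by Caspase-Glo 3/7 luminescence (30 min, room temperature) after a 17 hr compound exposure of wild-type HepG2 cells seeded at 2,000 per well and pre-incubated 5 hr.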

Experiment [2] can be described thus: Caspase-3/7 induction in CHO-K1 cells by small molecules, qHTS cell viability counter screen (AID 1346979). Also: nearly all actives have a fitted effect of over 35% in size. Also: potency is read from the fitted curve at half-maximal effect. The procedure, abridged: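 Following a 5hr settling period, CHO-K1 cells at 1,500 per well received DMSO-dissolved compounds. Cell viability was quantified 16hr later by CellTiter-Fluor fluorescence, measured after 1hr with reagent at 37C.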
(In general: In qHTS, concentration-response curves come from the screen itself.)

Experiment [3] is described as follows: Caspase-3/7 induction in CHO-K1 cells by small molecules, qHTS assay (AID 1346980). Also: nearly all actives have a fitted effect of over 15% in size. Also: potency is read from the fitted curve at half-maximal effect. The procedure, abridged:
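Luminescent Caspase-Glo 3/7 read (30min, room temperature) quantified apoptosis induction. Cells were wild-type CHO-K1, treated with compound for 17hr at 37 C and 5% CO2.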

Experiment [4] is described as follows: Caspase-3/7 induction in HepG2 cells by small molecules, qHTS cell viability counter screen (AID 1346981). Also: nearly all actives have a fitted effect of over 30% in size. Also: potency is read from the fitted curve at half-maximal effect. As to activity change, negative = cytotoxicity: series mostly up to about 92 µM. The procedure, abridged: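 CellTiter-Fluor fluorescence measured viability in the same wells used for Caspase-Glo 3/7. HepG2 (wild type) at 2,000 cells/well were pre-incubated 5 hr, dosed, and given reagent at 16 hr, with 1 hr further at 37C.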
Experiment [5] concerns the target Nuclear receptor subfamily 1 group I member 2 (Homo sapiens) (UniProt O75469). Put plainly: Human pregnane X receptor (PXR) small molecule agonists, qHTS assay (AID 1346982). Also: nearly all actives have a fitted effect of over 35% in size. Also: potency is read from the fitted curve at half-maximal effect. The procedure, abridged:
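Agonist mode: luminescence from ONE-Glo after 24 h compound exposure at 37C in HepG2 cells carrying hPXR-responsive CYP3A4 luciferase, plated in charcoal-stripped serum medium 5 h beforehand.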

The target in experiment [6] is Cytochrome P450 2D6 (Homo sapiens) (UniProt P10635). The experiment is described as follows: Cytochrome P450 Family 2 Subfamily D Member 6 (CYP2D6) small molecule antagonists: luciferase reporter qHTS assay (AID 1671196). Also: nearly all actives have a fitted effect of over 50% in size. Also: potency is read from the fitted curve at half-maximal effect. As to activity change, negative = inhibition: series mostly up to about 120 µM. The procedure, abridged:
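CYP2D6 activity was followed as luminescence from its luciferin product after a 1 h NADPH-driven reaction at room temperature. Enzyme-substrate mix and compound were pre-incubated for 10 min, and the signal was read 20 min after adding detection reagent.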

The target in experiment [7] is Nuclear receptor subfamily 1 group I member 2 (Rattus norvegicus) (UniProt Q9R1A7). The experiment is described as follows: Rat pregnane X receptor (rPXR) activation by small molecules, qHTS assay (AID 1346983). Also: nearly all actives have a fitted effect of over 20% in size. The note with it: rPXR luciferase reporter cells, One-Glo luminescence, 24 h; active compounds read high. Summed up:
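Luminescent readout (One-Glo luciferase, 30 min room temperature) followed 24 hr compound treatment at 37 C of rPXR cells plated 2,000 per well and preincubated 5hr; qHTS format with compounds delivered in DMSO.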

Experiment [8] addresses Nuclear receptor subfamily 1 group I member 2 (Homo sapiens) (UniProt O75469). Put plainly: Human pregnane X receptor (PXR) activation by small molecules, qHTS assay (AID 1346985). Also: nearly all actives have a fitted effect of over 40% in size. Also: potency is read from the fitted curve at half-maximal effect. The procedure, abridged:
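DPX-2 cells (HepG2 co-transfected with a PXR response element and a CYP3A4-promoter luciferase construct) were seeded at 2,000 per well, rested 5 hr at 37C, then exposed to DMSO-dissolved compounds for 24 hr. Activation was read as luciferase luminescence.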

Experiment [9] deals with Cytochrome P450 2C19 (Homo sapiens) (UniProt P33261). The experiment is described as follows: Cytochrome P450 Family 2 Subfamily C Member 19 (CYP2C19) small molecule antagonists: luciferase reporter qHTS assay (AID 1671197). Also: nearly all actives have a fitted effect of over 65% in size. Also: potency is read from the fitted curve at half-maximal effect. As to activity change, negative = inhibition: series mostly up to about 120 µM. The procedure, abridged:
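P450-Glo CYP2C19 system: enzyme-substrate mix with compound 10 min at room temperature, then NADPH regeneration solution, 1 h at 37C. Proluciferin-to-luciferin conversion detected by luminescence after 20 min with detection reagent; ketoconazole as positive control.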
% is scaled to controls: 0 for no effect and ±100 for the full control effect.

Sequence of Nuclear receptor subfamily 1 group I member 2 (Rattus norvegicus) (Q9R1A7 whole entry, looked up): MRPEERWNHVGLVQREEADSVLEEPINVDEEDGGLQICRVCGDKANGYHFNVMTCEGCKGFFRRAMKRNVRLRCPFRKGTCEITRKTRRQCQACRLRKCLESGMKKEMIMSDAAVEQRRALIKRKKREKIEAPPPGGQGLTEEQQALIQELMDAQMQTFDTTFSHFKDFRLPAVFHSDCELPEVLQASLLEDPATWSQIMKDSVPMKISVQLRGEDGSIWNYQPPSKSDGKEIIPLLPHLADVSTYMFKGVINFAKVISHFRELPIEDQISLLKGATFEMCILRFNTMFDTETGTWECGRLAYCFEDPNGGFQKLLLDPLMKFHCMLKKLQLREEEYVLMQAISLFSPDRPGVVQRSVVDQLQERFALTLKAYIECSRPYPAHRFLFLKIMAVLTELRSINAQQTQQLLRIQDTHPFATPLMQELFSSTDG
Sequence of Cytochrome P450 2D6 (Homo sapiens) (P10635 whole entry, looked up): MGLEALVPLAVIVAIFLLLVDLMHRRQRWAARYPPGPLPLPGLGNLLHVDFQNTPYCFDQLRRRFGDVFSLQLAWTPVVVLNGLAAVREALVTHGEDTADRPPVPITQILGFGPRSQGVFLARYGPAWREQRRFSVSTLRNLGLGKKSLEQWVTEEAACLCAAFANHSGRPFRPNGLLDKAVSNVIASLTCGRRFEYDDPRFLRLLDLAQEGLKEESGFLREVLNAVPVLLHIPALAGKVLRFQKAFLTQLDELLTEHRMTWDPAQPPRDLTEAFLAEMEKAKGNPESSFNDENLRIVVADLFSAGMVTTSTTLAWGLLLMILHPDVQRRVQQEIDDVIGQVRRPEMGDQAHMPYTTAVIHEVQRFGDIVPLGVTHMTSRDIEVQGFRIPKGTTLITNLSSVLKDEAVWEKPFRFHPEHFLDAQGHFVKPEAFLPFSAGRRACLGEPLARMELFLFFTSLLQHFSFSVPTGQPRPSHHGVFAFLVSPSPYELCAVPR
Sequence of Nuclear receptor subfamily 1 group I member 2 (Homo sapiens) (O75469 whole entry, looked up): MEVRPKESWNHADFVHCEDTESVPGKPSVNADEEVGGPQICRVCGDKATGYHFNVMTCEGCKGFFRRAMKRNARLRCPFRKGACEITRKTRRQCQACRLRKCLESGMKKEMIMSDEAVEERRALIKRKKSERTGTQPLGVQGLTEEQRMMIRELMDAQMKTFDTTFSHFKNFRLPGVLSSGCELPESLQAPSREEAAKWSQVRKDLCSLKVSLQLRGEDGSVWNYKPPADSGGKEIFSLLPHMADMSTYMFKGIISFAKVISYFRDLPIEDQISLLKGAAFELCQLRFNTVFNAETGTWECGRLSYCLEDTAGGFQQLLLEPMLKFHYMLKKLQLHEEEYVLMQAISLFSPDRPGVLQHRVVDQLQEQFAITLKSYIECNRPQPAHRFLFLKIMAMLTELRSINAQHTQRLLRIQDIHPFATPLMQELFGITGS
Sequence of Cytochrome P450 2C19 (Homo sapiens) (P33261 whole entry, looked up): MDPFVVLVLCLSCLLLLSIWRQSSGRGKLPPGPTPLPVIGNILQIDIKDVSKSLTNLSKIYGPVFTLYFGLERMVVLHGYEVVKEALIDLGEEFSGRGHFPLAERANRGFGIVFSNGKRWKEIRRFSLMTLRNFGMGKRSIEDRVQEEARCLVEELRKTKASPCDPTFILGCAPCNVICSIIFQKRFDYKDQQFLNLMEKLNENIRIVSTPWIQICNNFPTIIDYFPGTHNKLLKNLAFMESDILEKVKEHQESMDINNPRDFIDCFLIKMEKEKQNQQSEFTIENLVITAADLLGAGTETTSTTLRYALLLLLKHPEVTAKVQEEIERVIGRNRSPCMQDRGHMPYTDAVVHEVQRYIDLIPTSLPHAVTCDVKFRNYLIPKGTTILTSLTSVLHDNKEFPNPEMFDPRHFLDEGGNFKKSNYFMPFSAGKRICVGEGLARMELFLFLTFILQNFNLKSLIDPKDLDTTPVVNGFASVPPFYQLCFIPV

Regarding `CCCC(=O)OC(C)(C)Cc1ccccc1`, the Potency entry in experiment [1], in experiment [2], in experiment [3] and in [4] was “inactive” throughout.

Regarding `OC[C@@H](O)[C@@H](O)CO`, the Potency entry in [1], in experiment [2], in experiment [3], in experiment [4], in [5] and in [6] was “inactive” each time.

For the compound `Cc1nc(-c2ccc(Cl)cc2)oc1COC(C)(C)C(=O)O`, the Potency result in [1], in experiment [2], in experiment [3], in [4], in experiment [5] and in [8] was “inactive” throughout. Further, the Potency result in experiment [6] and in [9] was “inactive” in each case. Moreover, the max activation in [7] was -7.31%.

`OC1CCCc2ccccc21` (stereo not given): the Potency entry in experiment [1], in experiment [2], in experiment [3], in experiment [4], in experiment [5] and in experiment [6] was “inactive” in each case.

With `CC(C)NC[C@@H](O)COc1ccc(CC(N)=O)cc1`, the Potency result in experiment [1], in experiment [2], in experiment [3], in [4], in [5] and in experiment [8] was “inactive” in each case. Besides, the max activation in experiment [7] was -0.64%.

Take `Oc1c(I)cc(Cl)c2cccnc12`: the Potency result in experiment [1], in experiment [3] and in [4] was “inactive” throughout. The Potency was 27.3 µM (active) and 29.8 µM (active) in experiment [2]; 24.3 µM (active) and 23.7 µM (active) in [5].

For the compound `c1cnccn1`, the Potency result in experiment [1], in [2], in experiment [3], in experiment [4], in experiment [5] and in experiment [6] was “inactive” each time.

In the case of `Cc1ccc(C(C)C)cc2c(C)ccc1-2`, the Potency result in experiment [1], in experiment [2], in experiment [3], in experiment [4] and in experiment [6] was “inactive” in each case. The Potency in [5] was 10.6 µM (active); in experiment [8], 22.4 µM (active).

`CCN(CC)C(=O)c1cc(S(=O)(=O)Cc2ccccc2)c(N2CCC(c3ccccc3)CC2)cc1N(CC)CCN(C)C`: the Potency in experiment [1] is 19.1 µM (active); in experiment [2] it was 21.4 µM (active); in experiment [3] it was 24.1 µM (active); in experiment [4], 17 µM (active); in [5], 3.4 µM (active).

Turning to `CCCc1ccc(OCC(=O)N2CCN(C(=O)COc3ccc(CCC)cc3OC)CC2)c(OC)c1`, the Potency entry in experiment [1], in [2], in [3], in experiment [4] and in experiment [6] was “inactive” throughout. The Potency in [5] is 4.22 µM (active).

In the case of `CCc1cccc(CC)c1NC(=O)CN(CC(=O)O)CC(=O)O`, the Potency entry in experiment [1], in experiment [2], in experiment [3], in [4], in [5] and in experiment [8] was “inactive” in each case. The Potency entry in experiment [6] was “inactive”. In [7], the max activation was -4.1%.

`Nc1nc(N)nc(-c2cc(Cl)ccc2Cl)n1`: the Potency entry in experiment [1], in [2], in experiment [3], in experiment [4], in experiment [5] and in experiment [8] was “inactive” each time. The Potency entry in [9] is “inactive”. Also, the max activation in experiment [7] is -2.66%.

`Cc1c(N)cccc1C(F)(F)F`: the Potency result in experiment [1], in [2], in experiment [3], in [4], in [5] and in [6] was “inactive” each time. Also, the Potency result in experiment [9] was “inactive”.

As for `Cc1nc2n(c(=O)c1CCN1CCC(c3noc4cc(F)ccc34)CC1)CCCC2`, the Potency result in experiment [1], in experiment [2], in experiment [3], in experiment [4], in [5] and in experiment [9] was “inactive” each time. Also, the Potency in [6] is 2.19 µM (active).

Regarding `COc1cc(S(=O)(=O)O)c(C)cc1N=Nc1c(O)ccc2cc(S(=O)(=O)O)ccc12`, the Potency entry in experiment [1], in experiment [3] and in [5] was “inactive” throughout. The Potency in experiment [2] was 15.4 µM (active); in [4] it was 19.3 µM (active); in [6], 35.6 µM (active); in experiment [9] it was 79.6 µM (active).

As for `FC(F)(F)c1cccc(Cl)c1`, the Potency result in experiment [1], in experiment [2], in [3], in experiment [4] and in [5] was “inactive” throughout. For the same compound, in [9], the Potency was 69.7 µM (active).

With `O=C(O)Cc1ccc2c(c1)C(=O)c1ccccc1CO2`, the Potency entry in experiment [1], in [2], in experiment [3], in [4], in [5] and in experiment [6] was “inactive” throughout. For the same compound, the Potency result in experiment [9] was “inactive”.

Consider `COc1cc(/C=C/c2ccccc2)oc(=O)c1`, for which the Potency result in [1], in experiment [2], in [3], in [4] and in [6] was “inactive” in each case. Moreover, the Potency in [5] is 7.96 µM (active); in experiment [9], 10.4 µM (active).

As for `C=Cc1ccccc1C=C`, the Potency result in experiment [1], in experiment [2], in experiment [3], in experiment [4] and in experiment [9] was “inactive” each time. Also, the Potency is 109 µM (active) in experiment [5] and 79.4 µM (active) in [6].

Turning to `CCC(CC)C(C)CCOC(C)=O` (stereo not given), the Potency result in [1], in [2], in [3], in experiment [4], in experiment [5] and in [6] was “inactive” each time. In [9], the Potency entry was “inactive”.

Take `O=C(O)c1cccc(C(F)(F)F)c1`: the Potency result in experiment [1], in [2], in experiment [3], in experiment [4], in [5] and in experiment [6] was “inactive” in each case. For the same compound, in [9], the Potency result is “inactive”.

For the compound `CC(C)(C)NSc1nc2ccccc2s1`, the Potency result in experiment [1], in experiment [2], in experiment [3] and in experiment [4] was “inactive” throughout. Further, the Potency in [5] was 49.4 µM (active); in experiment [9], 32.2 µM (active).

Take `Cc1ccc(-c2ccccc2)cc1`: the Potency entry in experiment [1], in [2], in experiment [3], in [4], in [5] and in experiment [6] was “inactive” throughout. The Potency entry in experiment [9] is “inactive”.

For `CC(C)(C)CC(C)(C)c1ccc(Nc2ccc(C(C)(C)CC(C)(C)C)cc2)cc1`, the caspase activation in experiment [1] is 1.74% [at 8.39 µM]. Also, the activity change, negative = cytotoxicity in [2] is 5.88% [at 8.39 µM]; in [4], 3.23% [at 8.39 µM]. In addition, the caspase-3/7 activation in experiment [3] is 2.02% [at 8.39 µM]. In experiment [5], the activation was 4.4% [at 8.39 µM]. In experiment [9], the activity change, negative = inhibition was -21.4% [at 10.5 µM].

On to `O=S(=O)(O)c1ccc(Nc2nc(Nc3ccc(/C=C/c4ccc(Nc5nc(Nc6ccc(S(=O)(=O)O)cc6)nc(N(CCO)CCO)n5)cc4S(=O)(=O)O)c(S(=O)(=O)O)c3)nc(N(CCO)CCO)n2)cc1`, for which the Potency entry in [1], in [2], in [3], in experiment [4], in experiment [5] and in experiment [6] was “inactive” throughout. Moreover, in experiment [9], the Potency entry is “inactive”.
